# Source: PubChem BioAssay
# hgDAF-12 ag: hgDAF-12 agonism, primary luciferase screen | HEK293 GAL4-hgDAF12 UAS-luciferase reporter, agonist luminescence; normalized to butyrate control | activation, % at 6.8 µM | actives 1.8% (n = 370,000);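 active means activation above a cutoff set at the mean of all screened compounds plus 3 SD, cut at about 10% in these data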;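 further: 0% = DMSO wells and 100% = sodium butyrate wells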
# hcDAF-12 act: H. contortus DAF-12 activation, primary screen; HEK293 hcDAF-12 lit1-tk-luc reporter, luminescence; 0% DMSO, 100% Δ7-dafachronic acid; activation, % at 6.8 µM; actives 1.4% (n = 370,000);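 active means activation above the mean of all tested compounds plus 3 SD, cut at about 5.5% in these data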;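 further: 100% = response to 3 µM Δ7-dafachronic acid high control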
# Wee1 stabilizer: inhibitors of human Wee1 degradation. P30291. HeLa Luc-Wee1K328M stability, luciferase luminescence; 100% = proteasome inhibitor MG132 effect. reporter increase, % at 5 µM. actives 1.2% (n = 220,000). AID 1321;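 active means activation above the mean of all tested compounds plus 3 SD, set per screening run, cut at about 8.8% in these data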;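 further: cells exposed to compound for 20 h before luminescence read; 0% = DMSO alone and 100% = MG132 at 30 µM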
# ssDAF-12 act: S. stercoralis DAF-12 activation, primary screen; AID 652126; HEK293 ssDAF-12/GRIP1 lit1-tk-luc reporter, luminescence; % of 3 µM dafachronic acid response; activation, % at 6.8 µM; actives 1% (n = 370,000);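 active means activation above the mean over all tested compounds plus 3 SD, cut at about 0.9% in these data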;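 further: 0% = DMSO-only wells and 100% = 3 µM delta7-dafachronic acid wells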
# DAX1 inh-1: inhibitors of human orphan nuclear receptor DAX1 (NR0B1); P51843; HEK293 Gal4-DAX1 luciferase reporter, luminescence; inhibition, % at 6.75 µM; actives 0.99% (n = 340,000); AID 504766;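 active means inhibition above the mean over all tested compounds plus 3 SD, cut at about 4.2% in these data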;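 further: 0% = DAX1-transfected cells with DMSO and 100% = empty-vector control cells with DMSO; inhibition shows as a rise in luminescence from relieved DAX1 repression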
# Target sequence (P51843 207-470 limits assumed): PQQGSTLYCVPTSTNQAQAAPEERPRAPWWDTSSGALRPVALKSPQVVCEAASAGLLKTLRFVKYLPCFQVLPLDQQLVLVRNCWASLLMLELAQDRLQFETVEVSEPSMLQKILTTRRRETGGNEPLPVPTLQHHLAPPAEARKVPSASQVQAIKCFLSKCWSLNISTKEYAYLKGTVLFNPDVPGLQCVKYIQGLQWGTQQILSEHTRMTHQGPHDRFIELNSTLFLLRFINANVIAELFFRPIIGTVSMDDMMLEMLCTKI
# DAX1 inh-2: inhibitors of DAX1 repression of SF-1 activated StAR promoter; AID 652010; actives 1.1% (n = 370,000); inhibition, % at 6.8 µM; HEK293T StAR-luciferase reporter, SF-1/DAX-1 repression relief;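 active means inhibition above the mean over all tested compounds plus 3 SD, cut at about 3.6% in these data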;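 further: 0% = DAX-1 cells with DMSO and 100% = cells lacking DAX-1 with DMSO; higher inhibition means more luminescence from relief of DAX-1 repression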
# DAX1 conf: confirmation of human DAX1 (NR0B1) inhibitors; shares compounds with DAX1 inh-2; HEK293T StAR-promoter luciferase reporter, SF-1/DAX-1 repression; inhibition, % at 6.8 µM; actives 87% (n = 2,400); AID 652134;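 active means inhibition above the average of every tested compound plus 3 SD, cut at about 3.8% in these data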;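 further: 0% = DAX-1 cells with DMSO and 100% = no DAX-1 control cells with DMSO; active compounds raise luminescence by relieving repression of the StAR reporter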
# Target sequence (P51843 whole entry, looked up): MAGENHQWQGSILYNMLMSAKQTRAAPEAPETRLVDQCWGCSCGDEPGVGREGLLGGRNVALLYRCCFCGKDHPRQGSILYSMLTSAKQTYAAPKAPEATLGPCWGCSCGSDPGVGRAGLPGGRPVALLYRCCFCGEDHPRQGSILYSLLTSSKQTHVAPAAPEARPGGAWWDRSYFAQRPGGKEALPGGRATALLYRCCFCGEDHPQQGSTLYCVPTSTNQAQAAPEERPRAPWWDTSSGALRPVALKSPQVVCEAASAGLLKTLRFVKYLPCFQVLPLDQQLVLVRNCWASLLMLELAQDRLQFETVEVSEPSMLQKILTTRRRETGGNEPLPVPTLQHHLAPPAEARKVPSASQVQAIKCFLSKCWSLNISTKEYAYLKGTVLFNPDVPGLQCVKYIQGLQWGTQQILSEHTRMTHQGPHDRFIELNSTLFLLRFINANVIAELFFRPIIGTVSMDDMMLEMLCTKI
# SF1 mutant ctr: counter-screen for DAX1 inhibitors: nonselective inhibitors with SF-1 AF2 mutant | AID 652136 | actives 78% (n = 2,400) | shares compounds with DAX1 inh-2 | HEK293 StAR-luciferase, luminescence | inhibition, % at 6.8 µM;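 active means inhibition above the mean of all tested compounds plus 3 SD, cut at about 3% in these data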;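 further: 0% = DAX-1 transfected cells with DMSO and 100% = cells without DAX-1 with DMSO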
# LXR ag: activates human LXR-beta, counter-screen for hcDAF-12 agonists. HEK293 Gal4-LXR tk-luc reporter, luminescence, 24 h; normalized: DMSO 0%, positive control 100%. shares compounds with hcDAF-12 act. 3,400 tested, under 10 active. activation, % at 6.8 µM;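 active means mean percent activation of the reporter above a cutoff set as the average over tested compounds plus their standard deviation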
# hcDAF12 conf: hcDAF-12 agonism, confirmation assay; shares compounds with hcDAF-12 act; HEK293 hcDAF-12 lit1-tk-luc reporter, luminescence; % of Δ7-dafachronic acid response; activation, % at 6.8 µM; actives 61% (n = 3,400); AID 743032;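 active means mean activation across triplicate tests above the threshold derived from the earlier primary screen, cut at about 5.5% in these data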;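 further: 0% = DMSO only wells and 100% = 3 µM Δ7-dafachronic acid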
# hgDAF12 conf: confirmation of H. glycines DAF-12 agonists; shares compounds with hgDAF-12 ag; HEK293 GAL4-hgDAF12 luciferase reporter, agonist mode; percent of butyrate response; activation, % at 6.8 µM; actives 80% (n = 3,300);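 active means mean activation over triplicate wells above the hit cutoff derived from the earlier primary screen, cut at about 11% in these data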;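 further: 0% = DMSO low control and 100% = 2 mM sodium butyrate high control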
# LXR ag 2: LXR-beta agonism as DAF-12 counter-screen. shares compounds with hgDAF-12 ag. HEK293 Gal4-LXR luciferase reporter, 24 h. activation, % at 6.8 µM. 3,300 tested, under 10 active. AID 743051;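 active means mean activation of the triplicate above a set limit carried over from the primary screen, none filed active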
# Numbers without * were called inactive; nt = not tested or not shown. An excerpt weighted towards active compounds, which were near 4.6% of everything screened.
SMILES,hgDAF-12 ag,hcDAF-12 act,Wee1 stabilizer,ssDAF-12 act,DAX1 inh-1,DAX1 inh-2,DAX1 conf,SF1 mutant ctr,LXR ag,hcDAF12 conf,hgDAF12 conf,LXR ag 2
COc1ccc(N2CCN(C(=O)COC(=O)c3nc(Cl)ccc3Cl)CC2)cc1,-0.5,-1.3,nt,-0.8,3.8,0.2,nt,nt,nt,nt,nt,nt
COc1cc(N2CCC(O)CC2)ccc1Nc1nnc(Cl)c(Nc2ccccc2S(C)(=O)=O)n1,nt,nt,nt,nt,-1.8,nt,nt,nt,nt,nt,nt,nt
COc1ccc(-c2cn3cc(C)ccc3n2)cc1Br,19.7*,13.5*,2.2,1.2*,-2.0,6.9*,18.8*,8.2*,1.3,6.5*,20.3*,1.3
CCCCOCCCNC(=O)C[C@H]1C[C@@]2(C(=O)OC)C(=C[C@H](C(C)C)O[C@@H]2C2CC2)N(CCc2ccc(OC)c(OC)c2)C1=O,3.2,-0.1,nt,-1.2,nt,0.0,nt,nt,nt,nt,nt,nt
CCSc1ccc(-c2ccc(C)cc2)nn1,19.9*,11.2*,7.9,0.0,0.6,11.3*,16.9*,7.4*,1.7,6.1*,16.6*,1.0
COc1ccc(N2C(=O)c3ccccc3NC2(C)C)cc1,28.5*,3.4,3.6,-0.5,0.3,7.6*,2.9,1.2,nt,nt,9.0,0.2
CCCCOc1ccc(-c2cnc3ccccc3n2)cc1,22.9*,9.0*,-1.0,0.3,1.4,6.8*,14.2*,3.5*,1.7,6.4*,12.5*,1.3
Cc1noc(C)c1CSCC(=O)Nc1cccc(C(F)(F)F)c1,2.2,1.0,nt,-1.0,0.3,-1.8,nt,nt,nt,nt,nt,nt
CCCCn1nnnc1NCc1ccc(C)cc1,0.2,-0.5,nt,-0.5,1.2,0.7,nt,nt,nt,nt,nt,nt
COC(=O)c1ccc(Cn2nc(-c3ccc(C)cc3)ccc2=O)cc1,-1.3,0.2,nt,-0.9,0.1,0.1,nt,nt,nt,nt,nt,nt
O=C(Nc1ccccc1)Nc1ccc2c(c1)CCC2,16.3*,4.7,nt,0.8,1.7,10.2*,7.5*,5.0*,nt,nt,15.2*,0.7
CCOc1ccc2nc(NC(=O)Cn3c(C)csc3=O)sc2c1,1.2,0.2,nt,-0.6,0.4,3.4,nt,nt,nt,nt,nt,nt
OC[C@@H]1CN(C2CCCC2)C[C@H](n2cnc3c(NC4CC4)ncnc32)O1,-0.4,0.8,nt,-1.3,nt,0.3,nt,nt,nt,nt,nt,nt
COC1CCN(C(=O)c2cc(COc3cc(C)ccc3C)on2)CC1,1.9,-1.7,nt,-0.8,1.3,0.0,nt,nt,nt,nt,nt,nt
C=CCNc1nc(-c2cc3ccccc3o2)cs1,18.4*,9.1*,0.4,1.5*,0.1,6.5*,14.2*,4.1*,1.6,8.3*,17.8*,0.8
Cc1cc(-c2nn(-c3ccccc3F)cc2CN2CCC(O)CC2)c(C)s1,0.0,-0.7,1.1,-1.4,0.8,1.2,nt,nt,nt,nt,nt,nt
O=c1[nH]cnc2c1ncn2-c1ccc(Cl)cc1,0.3,-0.2,nt,-0.8,1.4,1.3,nt,nt,nt,nt,nt,nt
COc1ccc(CN(C)C(=O)C2CCCN(c3nc4ccccc4o3)C2)cc1 (centres undefined),-1.4,-2.9,nt,-0.6,nt,-0.7,nt,nt,nt,nt,nt,nt
CCOC(=O)c1ccc(N/C=C/C(=O)c2ccco2)cc1,14.8*,3.0,2.9,-0.2,2.4,4.7*,12.3*,7.1*,nt,nt,16.7*,0.8
CC(C)N1CCCCC(NC(=O)c2c(F)cccc2F)C1=O (centres undefined),-0.5,1.0,nt,-1.0,nt,0.7,nt,nt,nt,nt,nt,nt
O=C(Nc1ncccc1O)c1ccc2c(c1)OCO2,36.8*,3.8,nt,-0.1,4.1,16.6*,27.1*,13.9*,nt,nt,39.1*,0.4
Cc1cc(C)n2c(Nc3ccc4c(c3)OCCO4)c(-c3ccc(C)o3)nc2n1,13.4*,6.9*,6.9,0.0,0.4,5.7*,-1.4,-1.1,-0.2,0.8,9.1,0.6
CC(C)Cc1nnc(NC(=O)c2ccc3c(c2)OCCO3)s1,15.3*,5.8*,nt,0.2,0.5,8.1*,14.7*,7.1*,nt,nt,13.4*,0.8
Fc1ccccc1CSc1ncnc2c1ncn2C1CCCCO1 (centres undefined),14.4*,5.0,nt,0.2,0.7,6.1*,8.6*,5.0*,nt,nt,12.7*,0.8
CC(C)(C)c1cc(NC(=O)c2ccco2)no1,13.8*,13.8*,nt,1.0*,0.7,12.7*,12.3*,7.0*,1.3,6.2*,14.9*,0.6
SMILES,hgDAF-12 ag,hcDAF-12 act,Wee1 stabilizer,ssDAF-12 act,DAX1 inh-1,DAX1 inh-2,DAX1 conf,SF1 mutant ctr,LXR ag,hcDAF12 conf,hgDAF12 conf,LXR ag 2
c1coc(-c2cc3nc(NC4CCCCC4)ccn3n2)c1,21.6*,10.3*,nt,1.2*,nt,10.2*,14.7*,10.1*,2.0,12.1*,18.6*,1.0
c1ccc2oc(-c3csc(NCC4CCCO4)n3)cc2c1 (centres undefined),14.9*,4.0,-0.7,1.1*,0.9,10.1*,12.2*,7.0*,nt,nt,15.1*,0.9
O=c1oc(-c2ccc([N+](=O)[O-])cc2)nc2ccc(O)cc12,-1.5,0.3,1.2,0.1,-0.7,0.4,nt,nt,nt,nt,nt,nt
CC1(c2ccccc2)CC(c2ccccc2)=Nc2ccccc2N1 (centres undefined),nt,nt,3.6,nt,3.5,nt,nt,nt,nt,nt,nt,nt
CCCCc1nc2ccccc2[nH]1,1.6,0.0,4.3,-1.5,-0.4,0.8,nt,nt,nt,nt,nt,nt
CCC(=O)Nc1ccc(OCc2nc3ccccc3s2)cc1,19.6*,11.0*,-2.5,2.5*,2.3,9.4*,15.0*,7.7*,1.1,10.8*,16.5*,1.0
CCC(=O)Nc1cc(-c2cc3ccccc3oc2=O)ccc1OC,13.8*,0.9,8.0,-0.8,2.1,5.0*,9.3*,6.0*,nt,nt,15.4*,0.5
COc1cc(NC(=O)c2cc3ccccc3o2)c(OC)cc1Br,5.6,1.4,0.0,0.2,-0.1,0.9,nt,nt,nt,nt,nt,nt
NC(=O)c1ccccc1N/C=C/C(=O)c1ccc(Cl)cc1Cl,15.5*,8.1*,2.2,0.3,-1.0,6.3*,17.2*,7.6*,1.4,8.2*,17.1*,0.9
